High-throughput results (PubChem)
BCR signal inh = inhibitors of chronic active B-cell receptor signaling; 0.05% of 340,000 active; Potency, µM (top dose mostly 46.1 µM), for inactives: top-dose activity change, negative = inhibition, usual class: inhibitors; ABC-DLBCL IkBa-CBG/CBR reporter, luminescence ratio, 4 h; active means well fitted inhibition curve with a large enough effect in the signal ratio, with a control signal flat, not every such curve was filed as active; inconclusive means small, poorly fitted or top-dose-only effect, or effect the other way, or a change in a side signal; the % refers to the signal ratio;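 further: plate controls were basal doxycycline-induced cells for no effect and cells given 10 µM MG132 for full effect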
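Concentration-response series (up to 46 uM) were applied to TMD8 dual-reporter cells for 4 h at 37C with doxycycline. Green/red ratio, after filter-overlap correction, defined %Activity; red signal alone was normalised to basal cells and zero luminescence.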
Abeta rescue = A-beta toxicity reversal in yeast; AID 1347071; 0.063% of 410,000 active; Potency, µM (top dose mostly 46.1 µM), usual class: activators; yeast expressing A-beta42, growth rescue, OD600, 48 h; response scale: 0% DMSO, 100% iron-clioquinol control; further: nearly all actives have a fitted effect of over 55% in size
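Yeast growth medium received pinned compounds, then yeast cells expressing toxic A-beta were added; plates incubated at 30 C for 48 hr. Growth read as absorbance at 600 nm, normalized to DMSO and equimolar FeCl3 plus clioquinol controls.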
aSyn rescue = rescues yeast growth from alpha-synuclein toxicity. Yeast expressing alpha-synuclein, growth rescue, BacTiter-Glo, 24 h. Potency, µM (series often up to 46.1 µM), for inactives: top-dose growth rescue (activation), most hits filed as activators. 0.14% of 370,000 active; further: % of control where 0% means no effect; nearly all actives have a fitted effect of over 65% in size
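Readout is rescue of growth in alpha-synuclein-expressing yeast, so inhibitors of toxicity appear as activators. Growth after 24 hr at 30 deg C in galactose medium is quantified by luminescence.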
TDP-43 yeast inh = rescues yeast growth from TDP-43 toxicity; TDP-43 expressing yeast growth rescue, BacTiter-Glo, 24 h; Potency, µM (titrated, usually from 46.1 µM), without a hit: at the top dose growth rescue (activation), actives largely listed as activators; 1.8% of 410,000 active; further: % of control where 0% means no effect; nearly all actives have a fitted effect of over 50% in size
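Yeast expressing TDP-43 (pregrown in raffinose, seeded at OD600=0.02 in galactose medium) exposed to compounds 24 hr at 30 deg C. Growth read by BacTiter-Glo luminescence; rescue of toxicity appears as increased signal.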
FUS suppressor = suppressors of FUS proteinopathy in yeast; 0.24% of 390,000 active; S. cerevisiae FUS-expressing, growth rescue, OD600, 24 h; Potency, µM (series often up to 76.6 µM), hits mostly activators;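 further: plate controls were DMSO vehicle for no effect and reference control for full effect; nearly all actives have a fitted effect of over 55% in size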
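Cultures pregrown in 2.5% raffinose medium are shifted to minimal medium containing 2% galactose to express toxic FUS. Compounds are tested at several concentrations. After 24hr at 30C, growth is quantified at 600 nm absorbance.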
uPA generation = cell surface uPA generation inhibition. cell surface uPA generation assay, qHTS. Potency, µM (doses to about 38.3 µM), for the others: top-dose activity change, negative = inhibition, hits mostly inhibitors. 0.31% of 330,000 active. AID 540303; active means well fitted inhibition curve with a large enough effect; inconclusive means small, poorly fitted or top-dose-only effect; inactive means no such curve, though single readings can be large or run the other way; tested in mouse RAW 264.7 cells; further: on the % scale 0 is the no-effect control and ±100 the full control effect; nearly all actives have a fitted effect of over 55% in size
* hit, by the source's call; i = inactive; ? = inconclusive; · = no result shown; [ ] = another dose, or the depositor's remark. Most compounds without a hit are left out; they make up all but 2.3% or so of the library. Unless noted, the call rests on the fitted dose curve; in most records, active means well fitted curve in the direction sought with a large enough effect; inconclusive means small, poorly fitted or top-dose-only effect, or another doubt; inactive means no such curve, though single readings can be large; an effect the other way counts as inactive or inconclusive. Potency means the concentration at half of the fitted maximal effect.

SMILES | BCR signal inh | Abeta rescue | aSyn rescue | TDP-43 yeast inh | FUS suppressor | uPA generation
COc1ccc(S(=O)(=O)NCCc2sc(-c3cccnc3)nc2C)cc1OC | · | i | 0% | 17% | i | ·
COc1ccc(/C=C/C(=O)NNc2c(F)c(F)cc(F)c2F)cc1OC | -8% | i | 4% | 0% | i | 7%
O=C(CCCNS(=O)(=O)c1cccc2nsnc12)N1CCCCC1 | -5% | i | 16% | 0% | i | 3%
O=C(O)CN1C(=O)c2cccc3c(Br)ccc1c23 | 1% | i | -5% | -2% | i | -1%
CCC/C=N/Nc1nnc(Cc2ccccc2)c(=O)[nH]1 | 4% | i | 0% | -6% | i | 2%
Cc1cccc(C(=O)N2CCc3cc(CNS(=O)(=O)c4ccc(Cl)s4)ccc32)c1 | · | i | · | 14% | i | ·
NS(=O)(=O)c1ccc(N=Nc2ccc(O)c3ncccc23)cc1 | ? | i | -22% | ? | i | ?
O=C(COC(=O)c1ccc(F)c(S(=O)(=O)N2CCOCC2)c1)c1ccc(Br)cc1 | ? | i | 15% | 20% | i | -1%
COc1ccc(OC)c(NC(=O)c2ccc(OC3CSC3)cc2)c1 | -17% | ? | -10% | 13µM* | i | -4%
Cc1ccccc1Nc1cc(C(=O)NCCc2ccc(Cl)cc2)c2ccccc2n1 | · | i | · | 18µM* | i | ·
Oc1ccc(/C=N/Nc2ccc(C(F)(F)F)cn2)cc1 | ? | ? | -24% | 10µM* | i | -8%
CCC(C)[C@H](NC(=O)NCCC1=CCCCC1)C(=O)O (stereo partly specified) | 6% | i | -2% | -3% | i | 2%
CC(C)CC(=O)Nc1ncc([N+](=O)[O-])s1 | ? | i | ? | 5% | i | 19%
Cc1cccc(CNc2ncnc3ccc(-c4cccnc4)cc23)c1 | -29% | i | · | · | i | 6%
CC(NC(=O)CCCCCN1C(=O)c2ccccc2C1=O)c1ccc2c(c1)CCCC2 (stereo unspecified) | 3% | i | -10% | 27% | i | -7%
O=S(=O)(NCCc1csc(-c2cccc(F)c2)n1)c1cc(F)ccc1F | · | ? | · | 2.5µM* | i | ·
Cc1cccc(N2CCN(C(=O)c3ccc4c(c3)N(Cc3ccccc3F)C(=O)c3ccccc3S4=O)CC2C)c1 (stereo unspecified) | · | i | · | 10% | ? | ·
O=C(O/N=C1\CCCc2ccccc21)c1cccs1 | 2% | i | -13% | 8.9µM* | i | -1%
CCOc1ccc(-c2cn3ccccc3n2)cc1[N+](=O)[O-] | ? | i | 0% | 3% | i | -10%
COc1ccc(CC(=O)N2CCN(c3cccc(C)c3C)CC2)cc1 | -2% | i | -2% | 11µM* | i | 5%
FC(F)Oc1ccc(/C=N/NC(=S)Nc2cc(C(F)(F)F)ccc2Cl)cc1 | 1% | i | 1% | 22% | i | 8%
COCc1cc(C)nc(OCC(=O)N/N=C/c2ccc(-c3cccc([N+](=O)[O-])c3)o2)c1C#N | 8% | · | · | · | · | ·
O=C(c1ccccc1)c1c[nH]c(C(=O)C(Cl)(Cl)Cl)c1 | ? | i | 1% | 12% | i | 5%
CC1(Oc2cccc(C#N)c2)CCN(Cc2csc3ccccc23)C1 (stereo unspecified) | · | i | 7% | -1% | i | ·
O=C(CNc1ccccc1-c1ccccc1)NCc1ccccc1 | 5% | i | 6% | 20µM* | · | 4%
CSc1nc(C)cc(Oc2ccc(OCCOc3ccccc3)nn2)n1 | -11% | i | 11% | 26% | i | 2%
Cc1cc(/C=C/C(=O)O)c(C)n1-c1ccc(Cl)cc1 | 3% | i | 10µM* | ? | i | -19%
Cc1ccc2ccc3cc(C(=O)Nc4ccc(C)c(F)c4)nc3c2[nH]1 | · | i | -24% | 4µM* | i | ·
COc1ccccc1N1CCN(C(=O)c2cc(C3CC3)on2)CC1 | -1% | i | 1% | 13µM* | i | 10%
O=C(NC(=S)N1CCCC(O)C1)c1ccco1 (stereo unspecified) | 0% | i | 0% | 17% | i | 6%
